WRN inhibitor – WRN helicase (human) inhibition. WRN helicase unwinding, fluorescent forked duplex, kinetic. Potency, µM (series often up to 114 µM), inactives show at the top dose activity change, negative = inhibition, hits mostly inhibitors. hit rate 0.46% among 360,000; also: potency is read from the fitted curve at half-maximal effect; nearly all actives have a fitted effect of over 55% in size
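Screening of the MLSMR collection measured strand separation of a quenched forked DNA duplex (100 nM) by 20 nM WRN with 2 mM ATP, all final. Compounds were preincubated with enzyme 15 min at room temperature.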
PI5P4K alpha inh – PI5P4K alpha (human) kinase inhibition. PI5P4Kalpha enzyme, ADP-Glo luminescence, 60 min; stronger effect = lower value. max response, %. hit rate 1.2% among 330,000. AID 652105; active = max response of -50% or lower; inconclusive = between -30% and -50%; inactive = -30% or higher; also: value at the top dose of about 77 µM
Target sequence (P48426 whole entry, looked up): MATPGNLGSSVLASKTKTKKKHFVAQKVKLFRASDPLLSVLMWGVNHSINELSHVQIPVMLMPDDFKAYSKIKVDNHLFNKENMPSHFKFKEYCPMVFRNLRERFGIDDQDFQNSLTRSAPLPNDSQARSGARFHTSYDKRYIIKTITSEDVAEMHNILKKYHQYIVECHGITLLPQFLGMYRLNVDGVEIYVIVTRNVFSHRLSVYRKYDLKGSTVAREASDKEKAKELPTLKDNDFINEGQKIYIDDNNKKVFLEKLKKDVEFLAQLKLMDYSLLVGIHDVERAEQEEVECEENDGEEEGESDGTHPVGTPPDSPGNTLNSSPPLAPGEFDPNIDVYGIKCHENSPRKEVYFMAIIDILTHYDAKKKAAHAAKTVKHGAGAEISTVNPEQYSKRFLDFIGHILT
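Controls without substrate or without enzyme flank wells where PI5P4Kalpha converts substrate using 5 microM ATP (final). Incubation lasts 60 minutes at room temperature; ADP formed is read by ADP-Glo luminescence.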
USP2a block – USP2a (human) protease inhibition; hit rate 0.01% among 330,000; AID 463254; USP2 core, Ub-CHOP2 coupled fluorogenic reporter, 485/531; O75604; Potency, µM (doses to about 38.3 µM), without a hit: top-dose activity change, negative = inhibition, actives largely listed as inhibitors;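 also: potency is read from the fitted curve at half-maximal effect; plate controls were DMSO wells for no effect and full inhibition by NEM control for full effect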
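Deubiquitinase activity read as fluorescence (485/531 nm) after Ub-CHOP2 cleavage activates the enterokinase reporter on its substrate; USP2 core 10nM, Ub-CHOP2 and substrate 25nM each, 30min compound preincubation then 60min RT; data normalized to NEM, curves fitted.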
USP1-UAF1 inh – inhibitors of human USP1/UAF1 deubiquitinase | hit rate 0.23% among 390,000 | O94782 | Potency, µM (titrated, usually from 57.1 µM), inactives show at the highest dose activity change, negative = inhibition, most hits filed as inhibitors | recombinant USP1/UAF1, Ub-Rhodamine cleavage fluorescence; also: potency is read from the fitted curve at half-maximal effect; nearly all actives have a fitted effect of over 60% in size
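High-throughput fluorogenic screen: 1nM USP1/UAF1 complex, Ub-Rho substrate 150nM final, 50mM HEPES pH 7.8 with 0.5mM EDTA, 0.1 mg/ml BSA, 1mM TCEP and 0.01% Tween-20.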
PLK1 PBD block – inhibitors of human PLK1 polo-box domain binding | AID 720504 | Potency, µM, for the others: max response, negative = inhibition, actives largely listed as inhibitors | Plk1 PBD binding of FITC phosphopeptide, fluorescence polarization | P53350 | hit rate 2.8% among 360,000; also: potency is read from the fitted curve at half-maximal effect; series mostly up to about 57 µM; nearly all actives have a fitted effect of over 65% in size
Starred values were filed as active, the others as inactive; ? = inconclusive; / = not tested or not shown; [ ] = remark or other dose. This is a sample that favours compounds with a hit; in the whole collection about 3.3% have one here. Unless noted, calls follow the shape of the dose curve; as a rule, active = well fitted curve in the direction sought with a large enough effect; inconclusive = small, poorly fitted or top-dose-only effect, or another doubt; inactive = no such curve, though single readings can be large; an effect the other way counts as inactive or inconclusive. Unless noted, % is scaled to controls: 0 for no effect and ±100 for the full control effect.

SMILES	WRN inhibitor	PI5P4K alpha inh	USP2a block	USP1-UAF1 inh	PLK1 PBD block
COc1ccc(C2CC(=O)c3cnc(N4CCN(Cc5ccccc5)CC4)nc3C2)cc1 (stereo unspecified)	10.2%	-23.8	0.1%	-2.3%	21.2µM*
CC1CCN(S(=O)(=O)c2ccc3c(c2)CCN3C(=O)C2CCC2)CC1	-5.1%	1.1	0.6%	-13.7%	23.8µM*
O=C(CNC(=O)c1ccccc1)Oc1cccc(Cl)c1	-15.4%	-0.2	/	-12.9%	7.52µM*
CCc1nc(Nc2ccc(F)c(Cl)c2)c2c3c(sc2n1)CCCC3	/	/	/	-28.1%	/
CC(Cc1n[nH]c(=S)n1N)c1ccccc1 (stereo unspecified)	-6.9%	1.0	4.0%	7.7%	26.7µM*
COc1ccc(-c2nnc3sc(C(C)N4C(=O)c5ccccc5C4=O)nn23)cc1 (stereo unspecified)	-11.0%	-17.7	-8.8%	-19.4%	23.8µM*
O=C(CCNS(=O)(=O)c1ccc2c(c1)CCCC(=O)N2)Nc1cccc(Cl)c1	/	/	/	-18.1%	/
COc1ccccc1-n1cnnc1SCC(=O)Nc1ncc(Cl)cc1Cl	-2.8%	-26.7	3.2%	-12.8%	29.9µM*
Cc1cc2[nH]c3c(c[n+](C)c4ccccc34)c2cc1C	23.8%[11.6 µM]	-16.4	-3.6%	-21.8%	2.1%
CCCC(C)c1nnc(NC(=O)C(=O)OCC)s1 (stereo unspecified)	-8.0%	?	0.2%	-6.0%	10.6µM*
CCCN1CCN(CCCNC(=O)Cn2nc(C)n3c(cc4cc(OC)ccc43)c2=O)CC1	0.8%	6.6	4.4%	-25.7%	-4.5%
Cc1nc(SCC(=O)NCCc2ccccc2)n[nH]1	-1.2%	?	-4.0%	-7.7%	3.77µM*
O=C(C1CCC(Cn2c(=O)c3sccc3n(Cc3cccc(F)c3)c2=O)CC1)N1CCCCC1 (stereo unspecified)	/	/	/	-20.1%	/
O=C(O)CCN1C(=O)/C(=C2\C(=O)N(Cc3ccccc3Cl)c3ccccc32)SC1=S	/	/	4.9%	/	/
CCOC(=O)/C=C(\C)Sc1cc(O)c2ccccc2c1O	-25.6%	?	-0.8%	7.94µM*	10.6µM*
Cc1ccc(Nc2c3c(nc4nncn24)CCC3)cc1C	/	/	/	-22.2%	/
CC1=NN(c2ccc(C(=O)O)cc2)C(=O)/C1=C/c1ccc(-c2ccccc2F)o1	/	/	4.4%	/	/
CN(C)/C=N/C(=S)Nc1ccc(Cl)c(Cl)c1	-5.6%	1.6	0.8%	-7.3%	23.8µM*
CC(C)NC(=O)Cn1c(=O)nc(-c2ccccc2)c2ccccc21	/	/	/	-21.1%	/
Oc1ccccc1C(=S)N1CCCCCC1	1.7%	-1.3	1.6%	-3.1%	?
Cc1ccc(S(=O)(=O)c2nc(-c3ccccc3F)oc2N2CCCCC2)cc1	/	/	/	-1.6%	/
COc1ccc(N(CC(C)C)S(=O)(=O)c2nnc(NC(=O)c3cccs3)s2)cc1	/	/	/	-10.4%	/
O=C1CCNc2ccc(-c3ccccc3)cc21	-21.3%	-1.2	?	?	9.47µM*
O=c1cc(CSc2ccc(Cl)cc2)[nH]c2[nH]n(-c3ccccc3)c(=O)c12	-20.3%	?	-0.9%	-22.2%	-17.2%
CC(=O)Sc1nc(-c2ccccc2)[nH]c1S(=O)(=O)c1ccc(C)cc1	?	-80.6*	1.9%	-14.8%	2.99µM*
SMILES	WRN inhibitor	PI5P4K alpha inh	USP2a block	USP1-UAF1 inh	PLK1 PBD block
Cc1nc(N2CCCC2)c2c(C(=O)Nc3ccc(C)c(Cl)c3)c(C)oc2n1	/	/	/	-12.9%	/
O=C(c1ccc(Cl)c(S(=O)(=O)N2CCCCC2)c1)N1CCN(c2ccccc2)CC1	?	6.8	-1.4%	-9.6%	-4.3%
Cc1ccc(S(=O)(=O)N2CC=C(C(=O)NC3CCCC3)CC2)cc1	-1.5%	-3.6	1.0%	-14.6%	26.7µM*
C#CCOCCOCCOCCNc1nc(N2CCN(C(=O)CCCCCCCCCCNC(=O)[C@H](CCC(=O)O)n3cc(CCCCCN)nn3)CC2)nc(N2CCN(C(=O)CCCCCCCCCCNC(=O)[C@@H]([C@H](C)O)n3cc(C)nn3)CC2)n1	3.7%	-22.2	-8.2%	13.8%	-14.1%
CCC(=O)N1CCc2cc(Br)cc(S(=O)(=O)NCCc3ccc(C)cc3)c21	/	/	/	-9.3%	/
Nc1ccc(Cl)c(S(=O)(=O)Nc2cccc(Cl)c2)c1	7.7%	3.1	2.3%	-25.6%	-0.5%
Cc1cc(S(=O)(=O)N2CCN(Cc3noc(CCC(=O)N4CCCCC4)n3)CC2)ccc1F	/	/	/	-11.5%	/
COc1ccc(CNC(=S)Nc2ccc(S(N)(=O)=O)cc2)cc1	-5.0%	-18.1	-1.1%	-18.4%	23.8µM*
Cc1ccc2nc3c(cc2c1)CN(Cc1ccco1)C(=NCC1CCCO1)S3 (stereo unspecified)	-0.6%	-19.2	2.2%	-26.8%	26.7µM*
